Screening results deposited in PubChem by Johns Hopkins Ion Channel Center.
KCNQ2 enhance = KCNQ2 (rat) channel potentiation | O88943 | CHO-K1 KCNQ2, FluxOR thallium flux fluorescence; active compounds read high | B-score at 10 µM | 310,000 tested, 0.54% active | AID 2239;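 active means fluorescence ratio B-score at least 3 SD of library B-scores, with initial fluorescence B-score within 3 of them, cut at about 5.3 in these data; same plate scores as AID 2156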;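 further: B-score of peak minus minimum over baseline fluorescence ratio after K+ and Tl+ stimulus; positive B-score means potentiation of KCNQ2 with more thallium influx and brighter signal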
KCNQ2 inh = blocks the rat KCNQ2 potassium channel; CHO-K1 KCNQ2, FluxOR thallium flux, 20 min; active compounds read low; B-score at 10 µM; 310,000 tested, 1.1% active; AID 2156;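 active means fluorescence ratio B-score at most minus 3 library SDs, with starting brightness B-score within 2 library SDs, cut at about -5.5 in these data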
Kir21 confirm = confirmation of mouse Kir2.1 potassium channel inhibitors. 2,300 tested, 41% active. Tl flux remaining, % of negative control (active compounds read low), % at 10 µM. shares compounds with KCNQ2 enhance. Kir2.1-expressing cells, FluxOR thallium flux fluorescence; active compounds read low;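 active means Primary-screen hit whose thallium flux fell at least 3 control SD below untreated wells in both duplicates, with normal baseline fluorescence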;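 further: 0% = blank wells without stimulus and 100% = stimulated no-compound controls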
HEK293 ctr = counter-screen for Kir2.1 inhibitors: effect in parental HEK293 cells | shares compounds with KCNQ2 enhance | FluxOR thallium flux fluorescence; 0% = unstimulated blank wells | FluxOR signal as % of negative control (100 = no effect), % at 10 µM | 2,300 tested, 19% active | AID 2105;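 active means dye signal at least 3 control SD above or below untreated wells in both duplicates, raw fluorescence within 3, either direction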;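 further: percent is based on the flux ratio of peak minus minimum fluorescence over baseline F0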
CHO-K1 Tl ctr = counter-screen for KCNQ2 potentiators: effect in parental CHO-K1 cells | FluxOR thallium flux fluorescence; zero = vehicle mean+3SD, 100% = vehicle-minus-blank window | activity increase over 3SD of controls, % at 10 µM | 1,200 tested, 43% active | shares compounds with KCNQ2 enhance;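 active means signal rise of at least 3 SD above the untreated control mean, in both duplicate wells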;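 further: counter screen of KCNQ2 potentiator hits so any rise reflects channel-independent effects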
KCNQ1 sel pot = selectivity of KCNQ2 potentiators: effect on human KCNQ1; CHO KCNQ1 stable, FluxOR thallium flux fluorescence; beyond 3SD, as % of vehicle-control signal; activation over 3SD threshold, % at 10 µM; AID 2283; 1,200 tested, 28% active; shares compounds with KCNQ2 enhance;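 active means fluorescence ratio rise of at least 3 SD of vehicle wells above their mean, in both replicate wells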;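 further: 0% = vehicle mean plus 3 SD and 100% = vehicle minus unstimulated blank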
KCNQ2 pot confirm = confirmation of rat KCNQ2 potassium channel potentiators; shares compounds with KCNQ2 enhance; CHO-KCNQ2 cells, FluxOR thallium flux fluorescence; potentiation, less the hit threshold, % at 10 µM; 1,200 tested, 68% active;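 active means fluorescence ratio rising 3 SD or more over the vehicle control mean in both replicates, plus primary screen hit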;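 further: peak minus minimum thallium fluorescence divided by baseline after K/Tl stimulus; 0% = vehicle mean plus 3 SD and 100% = vehicle minus unstimulated blank difference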
Kir21 spec = tests whether KCNQ2 potentiators also affect mouse Kir2.1. HEK293 Kir2.1, FluxOR thallium flux fluorescence. shares compounds with KCNQ2 enhance. 1,200 tested, 2% active. activity over 3SD threshold, % at 10 µM;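 active means fluorescence ratio rise of at least 3 SD above the vehicle-control mean, seen in both replicates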;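 further: 0% = vehicle mean plus 3 SD and 100% = vehicle minus no-stimulus blank window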
KCNQ2 W236L pot = KCNQ2 potentiators acting on retigabine-insensitive rat KCNQ2 W236L mutant; shares compounds with KCNQ2 enhance; current increase over 3SD of negative controls (%), active compounds read high, % at 25 µM; AID 2558; 940 tested, 10% active; CHO KCNQ2-W236L, automated patch clamp current;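 active means current increase at least 3 SD of the untreated controls above them in both duplicate recordings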
Target sequence (O88943 whole entry W236L, looked up): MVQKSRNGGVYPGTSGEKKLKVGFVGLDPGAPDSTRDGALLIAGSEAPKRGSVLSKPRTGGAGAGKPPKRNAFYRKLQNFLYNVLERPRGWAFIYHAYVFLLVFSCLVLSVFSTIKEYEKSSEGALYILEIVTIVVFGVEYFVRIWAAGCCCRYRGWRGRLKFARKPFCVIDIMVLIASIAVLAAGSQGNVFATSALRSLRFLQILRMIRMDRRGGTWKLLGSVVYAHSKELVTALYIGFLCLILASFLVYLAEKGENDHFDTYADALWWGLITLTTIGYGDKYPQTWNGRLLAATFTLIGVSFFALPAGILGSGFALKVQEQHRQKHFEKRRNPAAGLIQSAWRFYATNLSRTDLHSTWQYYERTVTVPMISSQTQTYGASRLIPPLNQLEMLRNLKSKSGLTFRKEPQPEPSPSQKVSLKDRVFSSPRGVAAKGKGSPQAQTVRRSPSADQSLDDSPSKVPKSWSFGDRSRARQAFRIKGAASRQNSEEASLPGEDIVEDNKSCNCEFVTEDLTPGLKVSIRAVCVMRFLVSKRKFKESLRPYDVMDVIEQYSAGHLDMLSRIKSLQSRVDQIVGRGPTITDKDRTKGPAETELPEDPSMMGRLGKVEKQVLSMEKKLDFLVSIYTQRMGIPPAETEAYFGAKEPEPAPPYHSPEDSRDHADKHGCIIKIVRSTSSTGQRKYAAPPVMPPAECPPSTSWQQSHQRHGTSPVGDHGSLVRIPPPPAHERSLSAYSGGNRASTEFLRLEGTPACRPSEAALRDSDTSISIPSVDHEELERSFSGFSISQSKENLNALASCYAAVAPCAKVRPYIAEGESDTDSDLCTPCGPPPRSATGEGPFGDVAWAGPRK
The depositor's hits bear a star; i = inactive; . = no result given. Shown are actives, neighbours in structure and some others; about 1.6% of the full set was active somewhere.

SMILES | KCNQ2 enhance | KCNQ2 inh | Kir21 confirm | HEK293 ctr | others
S=C1NC2=C(CCC/C2=C\c2ccccc2)C(c2ccccc2)N1 (centres undefined) | 0.15 | i | . | .
COc1ccc(OC)c(/C=C/c2ccc3cccc(O)c3n2)c1 | 0.39 | i | . | .
O=C1OCC/C1=C\OCCCO/C=C1\CCOC1=O | 0.21 | i | . | .
COc1ccc(OC)c(NC(=O)c2[nH]c(C)c(C(C)=O)c2C)c1 | 0.07 | i | . | .
Cc1cc2c(ncn2C(C)C)c(NS(=O)(=O)c2ccc(F)cc2)c1C | 5.28* | i | i | i | CHO-K1 Tl ctr=-14.9;KCNQ1 sel pot=9.7*;KCNQ2 pot confirm=4.3*;Kir21 spec=-40.9;KCNQ2 W236L pot=i
O=C(O)CCS(=O)(=O)c1nc(-c2cccs2)cc(C(F)(F)F)n1 | . | i | . | .
CCOc1cc(CNCc2ccncc2)cc(Br)c1OCc1ccc(F)cc1 | . | i | i | i
c1ccc(-c2ccccc2OCCCCN2CCCCCC2)cc1 | . | i | 38.5%* | i
CCc1ccc(-n2c(C)nc3cc(C(=O)NCc4cccnc4)ccc32)cc1 | 1.41 | i | . | .
Cc1ccc(S(=O)(=O)CC(O)COc2ccc(F)cc2Cl)c(C)c1 (centres undefined) | 0.26 | i | 52.5%* | i
O=S1(=O)CCOCCCN1Cc1ccccc1F | . | i | . | .
Nc1nc2ccccc2n1CCOc1ccc(Cl)cc1 | 2.47 | i | . | .
Cc1ccc(C(=O)NC(C)c2ccc(C)c(C)c2)s1 (centres undefined) | 12* | i | i | i | CHO-K1 Tl ctr=-2.8;KCNQ1 sel pot=30.3*;KCNQ2 pot confirm=27.4*;Kir21 spec=-45.9;KCNQ2 W236L pot=i
COc1ccc(NC(=O)CCC(=O)Nc2ccc3nc(N4CCOCC4)cc(C)c3c2)c(OC)c1 | 0.24 | i | . | .
Cc1ccc(C(CCNC(C)c2cccs2)c2ccco2)cc1 (centres undefined) | . | i | 35.5%* | i
CCOc1ccc(NC(=S)NC(=O)c2ccco2)cc1 | 7.76* | i | i | 163.0%* | CHO-K1 Tl ctr=-8.3;KCNQ1 sel pot=38.4*;KCNQ2 pot confirm=22.8*;Kir21 spec=-18.7;KCNQ2 W236L pot=i
NC(=O)C1=C[C@@H](C2CCCCC2)C[C@@H](OCc2ccc(CO)cc2)O1 | 0.75 | i | 52.0%* | i
O=C(CN(c1ccccc1)S(=O)(=O)c1ccc(F)cc1)NC1CCCCCC1 | . | i | . | .
CCOc1cc(C)cc2oc(=O)cc(-c3ccccc3)c12 | . | i | . | .
Cc1cccc(NC(=S)N(CCN2CCOCC2)Cc2cc3cc4c(cc3[nH]c2=O)OCCO4)c1 | 1.24 | i | . | .
COCCN1C(=O)C(=O)/C(=C(/O)c2ccc(S(=O)(=O)N3CCOCC3)cc2)C1c1cccc(OC)c1 (centres undefined) | 0.56 | i | . | .
Cc1ccc(-c2nc(-c3ccncc3)no2)cc1 | 0.06 | i | . | .
O=C(Nc1cccc(S(=O)(=O)NC2=NCCC2)c1)c1cc(Cl)ccc1[N+](=O)[O-] | . | i | . | .
COc1ccc(CCN2CC(C(=O)NCCN3CCOC3=O)CCC2=O)cc1 (centres undefined) | . | i | . | .
COc1ccc(Cl)cc1NC(=S)NCCSc1ccc(C)cc1 | . | i | . | .
SMILES | KCNQ2 enhance | KCNQ2 inh | Kir21 confirm | HEK293 ctr | others
COC(=O)COc1c(Cl)cc(Cl)c2ccc(C)nc12 | . | i | . | .
CC(C)Cc1csc(NC(=O)C(C)C)c1C(=O)O | 1.02 | i | . | .
O=C(COC(=O)c1cccc(S(=O)(=O)N2CCCC2)c1)Nc1ccccc1 | 1.61 | i | . | .
O=C(c1ccc(Cl)cc1)N1CCc2c([nH]c3ccccc23)C1C(F)(F)F (centres undefined) | 7.95* | i | i | i | CHO-K1 Tl ctr=15.9*;KCNQ1 sel pot=-9.6;KCNQ2 pot confirm=2.7*;Kir21 spec=-23.6;KCNQ2 W236L pot=i
CC(C)(C)OC(=O)CC1(C#N)c2ccccc2C(Br)=CN1C(=O)c1ccccc1 (centres undefined) | . | i | . | .
COC(=O)C1=CN(c2ccc(F)cc2)C=C(C(=O)OC)C1c1ccc([N+](=O)[O-])cc1 | . | i | . | .
CCCCc1cc(=O)oc2cc(C)cc(OC(C)C(=O)NC(Cc3c[nH]c4ccc(O)cc34)C(=O)O)c12 (centres undefined) | . | i | . | .
C=CCn1c(=S)[nH]c2scc(-c3cccs3)c2c1=O | 25.1* | i | i | 512.0%* | CHO-K1 Tl ctr=11.7*;KCNQ1 sel pot=-12.9;KCNQ2 pot confirm=106.4*;Kir21 spec=-2.8;KCNQ2 W236L pot=i
Cc1cc(C)cc(NC(=O)Cn2c(-c3ccccc3Cl)nc3ccccc32)c1 | 1.06 | i | . | .
CCOc1ccc(N(CC(=O)N2CCCCCC2)S(=O)(=O)c2ccc(F)cc2)cc1 | . | i | . | .
Nc1ccc(C(=O)N/N=C/c2cccc(Oc3ccccc3)c2)cc1 | 1.78 | i | 55.5%* | i
Cn1c(SCC(=O)NC2CCCCC2)nnc1-c1ccccc1O | 1.52 | i | . | .
CCOc1ccc(C(C)=O)cc1CSc1nnnn1-c1ccc(O)cc1 | . | i | 62.0%* | i
CCn1c(CC(=O)Nc2ccccc2)nnc1SCC(=O)Nc1nnc(C)s1 | 0.7 | i | . | .
CC(NC(=O)C1CCN(S(=O)(=O)c2ccc(Br)s2)CC1)c1ccccc1 (centres undefined) | 6.85* | i | i | i | CHO-K1 Tl ctr=5.4*;KCNQ1 sel pot=-18.8;KCNQ2 pot confirm=14.1*;Kir21 spec=-25.1;KCNQ2 W236L pot=i
Cc1ccccc1OCCC(=O)OCC(=O)NC1CCCCC1 | 1.08 | i | . | .
CSc1nc2c(c(=O)[nH]1)C(c1cccc(Cl)c1)CC(=O)N2 (centres undefined) | 0.81 | i | . | .
O=c1[nH]cc(I)cc1I | 7.43* | i | i | i | CHO-K1 Tl ctr=133.0*;KCNQ1 sel pot=31.5*;KCNQ2 pot confirm=-20.4;Kir21 spec=-36.2
C=CCNC(=S)NC(=O)c1ccc(C)c(Br)c1 | 5.67* | i | i | i | CHO-K1 Tl ctr=22.1*;KCNQ1 sel pot=-26.2;KCNQ2 pot confirm=-11.6;Kir21 spec=-40.2
Cc1ccc(CNC(=O)CCS(=O)(=O)c2ccc(Cl)cc2)cc1 | . | i | . | .
O=S(=O)(NCc1ccccc1)c1ccc(Br)s1 | . | i | . | .
COCCn1c(SCC(=O)N2CCCCCC2)nnc1-c1ccco1 | . | i | . | .
Cc1cc(C)n(-c2nc3ccccc3nc2N2CCN(S(=O)(=O)c3ccc(F)c(C)c3)CC2)n1 | . | i | . | .
C=CCc1ccc(OCC(O)CN2CCc3ccccc3C2)c(OC)c1 (centres undefined) | . | i | 30.5%* | i
CC(C)c1nnc(NC(=O)c2nc(S(=O)(=O)Cc3ccc(F)cc3)ncc2Cl)s1 | 11.3* | i | i | i | CHO-K1 Tl ctr=-2.6;KCNQ1 sel pot=-14.1;KCNQ2 pot confirm=58.1*;Kir21 spec=-47.9;KCNQ2 W236L pot=28.3%*
Cc1ccc(O)c(CNCCNCc2cc(C)ccc2O)c1 | . | i | 38.0%* | i
CCCCc1nc(SCC(=O)N2CCOCC2)c2c(=O)n(C)c(=O)n(C)c2n1 | 5.36* | i | i | i | CHO-K1 Tl ctr=-3.6;KCNQ1 sel pot=56.8*;KCNQ2 pot confirm=9.8*;Kir21 spec=-27.8;KCNQ2 W236L pot=i
